Holding throughout (assay type): functional
Test [1] relates to Plasmodium falciparum. Nature of the test: GSK_TCMDC: Inhibition of Plasmodium falciparum 3D7 in whole red blood cells, using parasite LDH activity as an index of growth. Test compounds present at 2uM.
For test [2], the system named is Plasmodium falciparum. Nature of the test: GSK_TCMDC: Inhibition of Plasmodium falciparum Dd2 in whole red blood cells, using parasite LDH activity as an index of growth. Test compounds present at 2uM.
The subject of another test is HepG2. Put plainly: GSK_TCMDC: Percent inhibition of human HepG2 cell line. Test compounds present at 10uM.

Molecules are shown by their SMILES.

For orientation: Inhibition means the change of the read-out against control, counted positive when it falls. Low readings indicate a weak effect, high ones a strong effect. In the case of `Cn1nc(-c2ccc(CN[C@@H]3CCc4ccc(O)cc43)cc2)c2cnc(NCCCN3CCCC3)nc21`, the Inhibition in the test on Plasmodium falciparum [1] is given as 100%; with Plasmodium falciparum [2], 61%; in the test on HepG2, 8%.

Turning to `Cc1ccc2[nH]c3ccccc3c(=O)c2c1`, the Inhibition in the test on Plasmodium falciparum [1] is given as 93%; in the test with Plasmodium falciparum [2] it was 74%; in the test on HepG2, 0%.

As to `CCO[C@H]1CN[C@H](C#Cc2cc3c(Nc4ccc(OCc5cccc(F)c5)c(Cl)c4)ncnc3s2)C1.O=C(O)C(F)(F)F`, the Inhibition in the test with Plasmodium falciparum [1] is 100%; with Plasmodium falciparum [2] it was 37%; with HepG2 it was 8%.

As for `Cc1cccc(CCNC(=O)c2cc(Br)cc(N3CCN(c4ccncc4)CC3)c2)c1.O=C(O)C(F)(F)F`, the Inhibition came to 96% in the test on Plasmodium falciparum [1], 53% with Plasmodium falciparum [2] and 48% in the test on HepG2.

Turning to `O=C(/C=C/c1ccc(Cl)c(Cl)c1)NCCCCCN1CCC(NC(=O)c2ccc3ccccc3c2)CC1`, the values for the Inhibition in the test with Plasmodium falciparum [1], in the test with Plasmodium falciparum [2] and in the test on HepG2 were 87%, 20% and 8%, respectively.

As for `CC(C)CCn1c(Sc2ccc(C#N)c([N+](=O)[O-])c2)nnc1-c1cccc(Cl)c1`, the Inhibition amounted to 96% in the test on Plasmodium falciparum [1], 82% with Plasmodium falciparum [2] and 33% in the test with HepG2.

As for `CC(Cc1ccc(Cl)cc1)Nc1nc(NC2CCCC2)nc(N2CCC(C#N)(c3ccccc3)CC2)n1` (stereo not given), the Inhibition is listed as 99% with Plasmodium falciparum [1], 95% in the test with Plasmodium falciparum [2] and 15% in the test with HepG2.

Regarding `O=C(NCC1CC1)C1Cc2c([nH]c3ccc(Br)cc23)C2(CCN(CCc3ccccc3)CC2)N1` (stereo not given), the Inhibition in the test with Plasmodium falciparum [1] stood at 88%; in the test on Plasmodium falciparum [2], 25%; with HepG2 it was 14%.

With `O=C(N[C@@H](Cc1ccccc1)C(=O)NC1CCCc2ccccc21)c1ccc(O)c(-c2cccc(C(F)(F)F)c2)c1` (stereo not given in full), the Inhibition in the test on Plasmodium falciparum [1] is 91%; in the test on Plasmodium falciparum [2], 41%; with HepG2 it was 0%.

For `C=CC(=O)Nc1ccc(Cl)cc1C(O)c1ccccc1` (stereo not given), the Inhibition in the test with Plasmodium falciparum [1] was determined as 100%; with Plasmodium falciparum [2], 5%; with HepG2, 0%.

(Values after ChEMBL document CHEMBL1157539, “Thousands of chemical starting points for antimalarial lead identification” (Nature, 2010).)
